Screening results as filed in PubChem.
Shown are actives, neighbours in structure and some others; about 1.9% of the full set was active somewhere.
PP5 primary – blocks human protein phosphatase 5 activity | inhibition, % at 6.7 µM | purified PP5c, OMFP substrate fluorescence | AID 1987 | P53041 | 0.18% of 320,000 active;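 active means inhibition above the campaign's mean inhibition across all tested compounds plus 3 SD, cut at about 9.5% in these data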;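 further: 0% = DMSO only and 100% = 100 µM cantharidin control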
PP1 counter – PP1-alpha (human) inhibition in PP5 counter-screen; purified PP1alpha, OMFP fluorescence; inhibition, % at 6.7 µM; 0.9% of 320,000 active;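 active means inhibition above the mean inhibition of all tested compounds plus 3 SD, computed separately for each screening campaign, cut at about 15% in these data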
Target sequence (P62136 whole entry, looked up): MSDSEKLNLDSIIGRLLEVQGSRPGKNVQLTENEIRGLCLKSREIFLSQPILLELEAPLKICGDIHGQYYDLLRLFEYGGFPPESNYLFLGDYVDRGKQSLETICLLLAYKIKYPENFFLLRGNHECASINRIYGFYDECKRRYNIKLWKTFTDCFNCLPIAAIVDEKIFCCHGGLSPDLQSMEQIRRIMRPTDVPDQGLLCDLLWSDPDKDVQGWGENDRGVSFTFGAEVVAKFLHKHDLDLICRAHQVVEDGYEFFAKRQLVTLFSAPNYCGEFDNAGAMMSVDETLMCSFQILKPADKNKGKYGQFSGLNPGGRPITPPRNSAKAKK
ATG4B inhibitor – blocks human ATG4B protease cleavage of LC3 substrate | 0.51% of 340,000 active | AID 504462 | inhibition, % at 8.33 µM | Q9Y4P1 | ATG4B cleavage of LC3-PLA2, NBD-HPC fluorescence, 1 h; in the data active means inhibition above about 40%
H9c2 protect – myocardial damage modulation in H9c2 cells; 0.63% of 360,000 active; protection from H2O2 cell death, % at 20 µM; H9c2 cardiomyocytes, H2O2 injury protection, ATPLite, 2 h;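 active means compounds giving at least 50% protection of heart cells from peroxide-induced death in the single-dose screen, raw or plate-pattern-corrected value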;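 further: 0% = DMSO wells with peroxide and 100% = DMSO wells without peroxide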
PP1 confirm – confirmation of human PP1 phosphatase inhibitors; shares compounds with PP1 counter; purified PP1alpha, OMFP substrate fluorescence; inhibition, % at 6.7 µM; 52% of 1,900 active; AID 2358;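 active means mean PP1 inhibition above a set limit taken from the earlier primary screen, cut at about 15% in these data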
PP5 inh counter – PP5 phosphatase inhibition, counter-screen for PP1 inhibitors. shares compounds with PP1 counter. purified PP5c, OMFP fluorescence. inhibition, % at 6.7 µM. 4% of 1,900 active;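 active means mean PP5 inhibition over triplicate wells above about 9.5% taken from the earlier PP1 screen, limit read from the data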
The depositor's hits bear a star; x = no result given.

SMILES	PP5 primary	PP1 counter	ATG4B inhibitor	H9c2 protect	PP1 confirm	PP5 inh counter
CN(C)CCCN=Cc1c(-c2ccccc2)[nH]n(-c2nc3ccccc3s2)c1=O	2.9	25.8*	-33.6	-7.4	4.2	-3.2
Cc1ccc(-n2nc(C(=O)O)cc2-c2ccc(Cl)cc2)cc1	-1.9	47.2*	-8.1	1.5	47.2*	3.4
Cn1nc(C(F)(F)F)c(-c2ccccc2)c1NC(=O)c1nccnc1C(=O)O	1.2	24.6*	-7.9	0.8	-0.5	-2.7
Cc1ccc(S(=O)(=O)n2ccc3c(OCCOCCNCc4ccc(F)cc4)cccc32)cc1	2.7	18.4*	5.2	-21.2	-0.5	2.3
CSc1nsc(SCC(=O)Nc2nc3ccc(C)cc3s2)n1	-0.4	25.9*	-3.9	-3.1	18.7*	-4.8
CCOc1ccc(C(=O)Nc2nnc(NC(=S)Nc3ccccc3)s2)cc1	1.2	18.9*	-3.8	-25.7	32.9*	3.8
COc1ccc(NC(=O)COC(=O)c2cc(Cl)ccc2O)cc1S(=O)(=O)N1CCCCC1	0.4	-1.6	-14.6	-17.6	x	x
CCOCCCNC(=O)c1cn(CC)c2ccc(S(=O)(=O)N3CCC(C)CC3)cc2c1=O	0.1	-1.7	5.2	-4.8	x	x
CCCCn1c(NC(C)=O)c(C#N)c2nc3ccccc3nc21	1.1	-6.2	-10.6	13.1	x	x
COc1ccc(OC)c(/C=C/C(=O)OCC(=O)Nc2nnc(-c3ccccc3)o2)c1	0.9	32.7*	6.0	21.4	28.1*	-1.6
Cc1ccc(C)c(NC(=O)CN2C(=O)CC(C)S(=O)(=O)c3ccccc32)c1 (centres undefined)	1.8	6.4	2.4	4.5	x	x
CSCCC(NC(=O)c1ccccc1Cl)C(=O)NCC(c1ccco1)N1CCCCC1 (centres undefined)	-1.6	44.6*	-0.4	9.0	-5.2	-1.8
C#CCNCCS(=O)(=O)N(Cc1ccc(Br)cc1)[C@@H](C)C(=O)O	x	x	x	4.5	x	x
CCN(CC)c1ccc(C(=C2C=CC(=[N+](CC)CC)C=C2)c2ccccc2)cc1	x	x	8.8	-20.6	x	x
Cc1c(NS(=O)(=O)c2ccc3c(c2)c(=O)n(C)c(=O)n3C)c(=O)n(-c2ccccc2)n1C	0.9	36.3*	-4.8	0.9	-2.1	-3.6
O=C(Nc1nnc(-c2ccc3c(c2)CCCC3)o1)c1c(F)cccc1F	0.8	6.7	3.7	6.5	x	x
CCN(CC)CC(O)c1ccc2ccc3ccc(O)cc3c2c1 (centres undefined)	x	x	-12.2	-5.0	x	x
CC(=O)Nc1ccc(-c2csc(NC(=O)c3ccc(C)o3)n2)cc1	0.8	1.0	-1.9	18.3	x	x
COc1ccc(/C=C/c2ccc3c(Br)ccc(O)c3n2)cc1	0.9	22.3*	5.1	61.8*	19.1*	-6.0
COC(=O)c1sc(N2C(=O)C(O)=C(C(=O)c3ccc(C)o3)C2c2cccs2)nc1C (centres undefined)	2.1	22.8*	-0.4	7.1	20.7*	-0.4
C=CCOc1cccc(C2C(C(=O)c3ccc(C)o3)=C(O)C(=O)N2Cc2ccncc2)c1 (centres undefined)	-1.3	5.8	-6.8	6.0	x	x
CCCCNC(=O)C(c1ccc(OCC(=O)OC)c(C(=O)OC)c1)N(CCOC)C(=O)CCCCCN1C(=O)NC(c2ccc(-c3ccccc3)cc2)C(C(=O)OCc2ccccc2)=C1C (centres undefined)	4.6	34.7*	x	x	35.1*	3.7
COc1ccc(CCC(=O)OCC(=O)c2c(N)n(CC(C)C)c(=O)n(C)c2=O)cc1	3.1	-0.3	-8.2	-14.1	x	x
Cc1cc(SCC(=O)N/N=C/c2ccc(O)c(O)c2O)c(C)cc1Br	3.4	35.5*	5.4	40.6	32.7*	-1.3
COc1cc(CN(C2CCCCC2)S(=O)(=O)c2ccc(S(=O)(=O)N(C)C3CCCCC3)cc2)cc(OC)c1OC	2.2	18.6*	-3.3	11.3	-1.7	-2.5
COc1cccc(/C=C/c2ccc3cccc(O)c3n2)c1	0.5	19.0*	-2.1	12.5	18.7*	-1.3
CSCc1cc(N(C)C)nc(SCc2ccc(Cl)c(Cl)c2)n1	1.5	21.8*	6.5	-4.8	10.4	-1.6
Cc1ccc(Cl)cc1NC(=O)C1C2CCC(O2)C1C(=O)O (centres undefined)	56.3*	52.0*	7.0	4.6	9.8	16.2*
Cc1ccc(CCNS(=O)(=O)c2ccc3c(c2)NC(=O)C(C)C(=O)N3)cc1 (centres undefined)	5.4	-3.1	-19.0	-12.8	x	x
Cc1cc(/C=N/NC(=O)c2cc3ccccc3o2)c(C)n1C	-0.2	1.6	-13.4	40.9	x	x
